Source: PubChem BioAssay AID720650 (Broad Institute, 2013)
A number with no mark means an inactive call. Active and inactive are the calls of the source. The rule behind the calls is not given here.

Assay: C difficile toxins, biochemical counterscreen, UDPG substrate absence, confirmatory dose response (AID 720650)
Details: series mostly up to 19.5 µM; activity change, negative = inhibition: at the top concentration
For `C/C(=N\NC(=O)CSc1nc2ccccc2c(=O)n1-c1ccccc1C)c1cccs1`, the “activity change, negative = inhibition” value was -1.74%. In the case of `Cc1cc(C(=O)NNc2ccc(C)c(C)c2)no1`, the AC50 was 0.287 µM (active). For `CC(C)CNC(=O)C(=O)NCC1CCCN1S(=O)(=O)c1cccs1` (centres undefined), the “activity change, negative = inhibition” value was -5.14%. In the case of `Nc1ccc(Sc2ccc(N)cc2)cc1`, the AC50 was 3.22 µM (active).
